Holding throughout (assay): DAPPL (digital affinity profiling via proximity ligation, sequencing); 10 mM Tris-HCl pH 7.5, 50 mM NaCl, 1 mM DTT, 4% glycerol, room temperature, 30 min; GST-TFs on glutathione beads, 16-mer random dsDNA library, 0.1% formaldehyde crosslink after washing; high values mean tight binding
In assay [1] the target is T1, FEV (Homo sapiens, UniProt Q99581 1-238).
T1 sequence: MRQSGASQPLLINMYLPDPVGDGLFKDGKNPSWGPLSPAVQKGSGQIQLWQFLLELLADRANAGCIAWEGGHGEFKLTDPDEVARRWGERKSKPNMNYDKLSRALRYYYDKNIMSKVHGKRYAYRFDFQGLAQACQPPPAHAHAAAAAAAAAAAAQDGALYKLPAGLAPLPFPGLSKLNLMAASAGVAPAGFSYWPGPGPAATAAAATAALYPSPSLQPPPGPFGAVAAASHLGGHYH
The following applies: protein: recombinant; tags: N-terminal GST; dsDNA, one strand shown. The gist of the method:
(§1)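 After expression in yeast as GST fusions, human transcription factors were bound to glutathione beads, DNA-barcoded and mixed with a tag-only sample. The pools were incubated with 200 nmole of a 16-mer random double-stranded DNA library in Tris/NaCl/DTT/glycerol buffer (30 min, room temperature), washed and crosslinked with 0.1% formaldehyde. Proximity ligation with BsaI/T4 ligase ran for 1 h at 37 °C, before PCR amplification and sequencing on an Illumina NextSeq500. Binding signal is a hexamer's read frequency for a factor divided by its frequency for the tag-only sample.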

Assay [2] deals with ETV5 (Homo sapiens, UniProt P41161 1-510). The following applies: protein: recombinant; tags: N-terminal GST; dsDNA, one strand shown. The gist of the method: as §1
Assay [3] has as its target HSF1 (Homo sapiens, UniProt Q00613 1-529). The following applies: protein: recombinant; tags: N-terminal GST; chain copies: 3; dsDNA, one strand shown. In a few lines:
as §1

In assay [4] the target is T2, SPIC (Homo sapiens, UniProt Q8N5J4 1-248).
T2 sequence: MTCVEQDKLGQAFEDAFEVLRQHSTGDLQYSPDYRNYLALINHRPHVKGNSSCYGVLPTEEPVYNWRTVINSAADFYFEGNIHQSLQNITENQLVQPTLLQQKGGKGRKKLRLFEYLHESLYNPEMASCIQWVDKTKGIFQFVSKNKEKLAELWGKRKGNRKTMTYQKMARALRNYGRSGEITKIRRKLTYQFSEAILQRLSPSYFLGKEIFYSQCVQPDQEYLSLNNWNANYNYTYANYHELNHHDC
The following applies: protein: recombinant; tags: N-terminal GST; dsDNA, one strand shown. The gist of the method: as §1

Assay [5] has as its target ELF4 (Homo sapiens, UniProt Q99607 1-663). The conditions noted are these: protein: recombinant; tags: N-terminal GST; dsDNA, one strand shown. In a few lines: as §1
For assay [6], the target named is T3, ELK4 (Homo sapiens, UniProt P28324-2 1-405).
T3 sequence: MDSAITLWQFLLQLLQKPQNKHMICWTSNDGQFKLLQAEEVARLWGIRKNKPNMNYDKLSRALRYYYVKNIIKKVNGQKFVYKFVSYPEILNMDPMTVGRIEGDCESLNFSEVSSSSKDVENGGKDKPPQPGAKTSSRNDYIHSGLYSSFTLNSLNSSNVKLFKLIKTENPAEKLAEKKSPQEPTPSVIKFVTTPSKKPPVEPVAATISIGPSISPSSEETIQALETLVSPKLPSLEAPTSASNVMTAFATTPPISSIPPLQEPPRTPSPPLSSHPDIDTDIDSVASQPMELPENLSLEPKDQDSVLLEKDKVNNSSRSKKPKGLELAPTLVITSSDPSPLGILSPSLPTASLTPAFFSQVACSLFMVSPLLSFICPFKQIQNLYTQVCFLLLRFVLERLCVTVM
The following applies: protein: recombinant; tags: N-terminal GST; dsDNA, one strand shown. The gist of the method: as §1

The target of assay [7] is T4, ETV2 (Homo sapiens, UniProt O00321 1-342).
T4 sequence: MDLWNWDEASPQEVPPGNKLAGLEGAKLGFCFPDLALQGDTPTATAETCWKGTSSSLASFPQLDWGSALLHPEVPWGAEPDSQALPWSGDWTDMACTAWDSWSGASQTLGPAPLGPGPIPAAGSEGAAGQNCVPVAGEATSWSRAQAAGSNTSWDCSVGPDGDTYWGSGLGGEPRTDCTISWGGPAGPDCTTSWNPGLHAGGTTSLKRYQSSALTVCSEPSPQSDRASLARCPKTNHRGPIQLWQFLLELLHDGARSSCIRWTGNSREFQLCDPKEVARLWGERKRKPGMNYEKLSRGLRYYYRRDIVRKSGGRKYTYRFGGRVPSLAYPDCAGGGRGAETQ
The following applies: protein: recombinant; tags: N-terminal GST; dsDNA, one strand shown. In a few lines:
as §1

In assay [8] the target is T5, ELF3 (Homo sapiens, UniProt P78545 1-371).
T5 sequence: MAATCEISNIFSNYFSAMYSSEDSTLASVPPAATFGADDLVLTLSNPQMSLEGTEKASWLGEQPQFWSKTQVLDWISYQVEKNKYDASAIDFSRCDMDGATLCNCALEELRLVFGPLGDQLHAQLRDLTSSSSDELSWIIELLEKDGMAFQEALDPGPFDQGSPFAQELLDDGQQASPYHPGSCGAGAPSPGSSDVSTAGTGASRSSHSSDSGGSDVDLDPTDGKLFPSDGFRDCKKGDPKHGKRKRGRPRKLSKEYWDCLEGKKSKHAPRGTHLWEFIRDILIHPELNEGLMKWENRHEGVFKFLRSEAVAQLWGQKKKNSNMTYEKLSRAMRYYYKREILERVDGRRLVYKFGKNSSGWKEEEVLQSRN
The following applies: protein: recombinant; tags: N-terminal GST; dsDNA, one strand shown. The gist of the method: as §1

Assay [9] addresses CRX (Homo sapiens, UniProt O43186 1-299). The conditions noted are these: protein: recombinant; tags: N-terminal GST; dsDNA, one strand shown. In a few lines:
as §1

The target in assay [10] is ETV1 (Homo sapiens, UniProt P50549 1-477). The following applies: protein: recombinant; tags: N-terminal GST; dsDNA, one strand shown. In a few lines: as §1
Assay [11] deals with T6, ERF (Homo sapiens, UniProt P50548 1-548).
T6 sequence: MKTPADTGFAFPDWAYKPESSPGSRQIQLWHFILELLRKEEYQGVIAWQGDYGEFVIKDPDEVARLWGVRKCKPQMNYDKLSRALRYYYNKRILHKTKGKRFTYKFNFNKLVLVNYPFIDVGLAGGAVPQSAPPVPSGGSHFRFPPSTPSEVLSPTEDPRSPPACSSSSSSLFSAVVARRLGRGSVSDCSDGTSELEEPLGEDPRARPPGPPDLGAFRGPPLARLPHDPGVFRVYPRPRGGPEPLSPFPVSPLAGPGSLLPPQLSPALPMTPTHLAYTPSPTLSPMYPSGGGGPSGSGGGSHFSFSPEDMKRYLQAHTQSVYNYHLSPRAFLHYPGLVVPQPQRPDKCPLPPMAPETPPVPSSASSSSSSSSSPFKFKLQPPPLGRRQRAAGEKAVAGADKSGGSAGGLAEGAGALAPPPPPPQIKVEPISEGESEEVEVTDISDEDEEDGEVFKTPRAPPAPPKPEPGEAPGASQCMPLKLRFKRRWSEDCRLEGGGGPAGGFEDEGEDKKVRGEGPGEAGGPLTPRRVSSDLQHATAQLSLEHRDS
The conditions noted are these: protein: recombinant; tags: N-terminal GST; dsDNA, one strand shown. The gist of the method: as §1

Assay [12] has as its target T7, ETV3L (Homo sapiens, UniProt Q6ZN32 1-361).
T7 sequence: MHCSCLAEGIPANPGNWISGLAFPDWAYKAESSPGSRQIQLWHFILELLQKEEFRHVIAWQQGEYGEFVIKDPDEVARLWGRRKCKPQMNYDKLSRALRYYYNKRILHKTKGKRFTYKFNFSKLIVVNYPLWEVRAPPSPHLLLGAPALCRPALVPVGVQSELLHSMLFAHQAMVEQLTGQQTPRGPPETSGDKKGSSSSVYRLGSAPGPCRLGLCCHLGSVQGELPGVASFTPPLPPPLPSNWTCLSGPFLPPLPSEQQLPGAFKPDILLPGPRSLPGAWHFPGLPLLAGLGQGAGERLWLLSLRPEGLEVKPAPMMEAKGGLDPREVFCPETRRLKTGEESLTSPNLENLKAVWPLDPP
The following applies: protein: recombinant; tags: N-terminal GST; dsDNA, one strand shown. The gist of the method: as §1

Assay [13] concerns the target T8, ETS2 (Homo sapiens, UniProt P15036 1-469).
T8 sequence: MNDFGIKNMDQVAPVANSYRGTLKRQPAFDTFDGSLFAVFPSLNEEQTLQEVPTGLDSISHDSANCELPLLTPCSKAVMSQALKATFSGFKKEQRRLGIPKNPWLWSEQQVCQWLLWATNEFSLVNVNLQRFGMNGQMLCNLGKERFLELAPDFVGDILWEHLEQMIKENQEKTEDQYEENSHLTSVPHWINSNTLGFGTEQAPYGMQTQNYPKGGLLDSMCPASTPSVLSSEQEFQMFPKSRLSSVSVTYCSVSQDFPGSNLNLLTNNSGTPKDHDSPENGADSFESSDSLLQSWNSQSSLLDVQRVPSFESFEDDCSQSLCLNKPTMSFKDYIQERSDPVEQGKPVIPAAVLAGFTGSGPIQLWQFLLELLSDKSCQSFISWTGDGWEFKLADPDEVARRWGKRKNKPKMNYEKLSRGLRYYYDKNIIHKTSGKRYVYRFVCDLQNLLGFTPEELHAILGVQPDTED
The following applies: protein: recombinant; tags: N-terminal GST; dsDNA, one strand shown. The gist of the method:
as §1

In assay [14] the target is T9, SPDEF (Homo sapiens, UniProt O95238 1-335).
T9 sequence: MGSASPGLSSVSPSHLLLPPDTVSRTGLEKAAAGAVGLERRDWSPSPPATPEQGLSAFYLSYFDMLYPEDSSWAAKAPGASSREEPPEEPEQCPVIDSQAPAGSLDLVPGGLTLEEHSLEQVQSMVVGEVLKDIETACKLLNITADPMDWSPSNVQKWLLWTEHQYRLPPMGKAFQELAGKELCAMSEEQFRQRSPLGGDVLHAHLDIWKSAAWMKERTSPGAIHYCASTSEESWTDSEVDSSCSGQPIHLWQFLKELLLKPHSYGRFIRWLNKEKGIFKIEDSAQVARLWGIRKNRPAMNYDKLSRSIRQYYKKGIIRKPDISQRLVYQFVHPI
The following applies: protein: recombinant; tags: N-terminal GST; dsDNA, one strand shown. The gist of the method: as §1

The target in assay [15] is T10, ETV7 (Homo sapiens, UniProt Q9Y603 1-341).
T10 sequence: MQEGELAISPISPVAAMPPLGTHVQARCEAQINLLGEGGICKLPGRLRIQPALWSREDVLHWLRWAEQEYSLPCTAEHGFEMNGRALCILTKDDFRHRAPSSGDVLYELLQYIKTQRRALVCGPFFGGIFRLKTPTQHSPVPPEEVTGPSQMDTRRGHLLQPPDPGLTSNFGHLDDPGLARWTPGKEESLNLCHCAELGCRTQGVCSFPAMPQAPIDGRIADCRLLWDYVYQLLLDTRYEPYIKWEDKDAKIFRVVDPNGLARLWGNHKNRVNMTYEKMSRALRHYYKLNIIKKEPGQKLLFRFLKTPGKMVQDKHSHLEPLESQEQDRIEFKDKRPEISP
The conditions noted are these: protein: recombinant; tags: N-terminal GST; dsDNA, one strand shown. The gist of the method: as §1

Assay [16] has as its target T11, ELF5 (Homo sapiens, UniProt Q9UKW6-2 1-255).
T11 sequence: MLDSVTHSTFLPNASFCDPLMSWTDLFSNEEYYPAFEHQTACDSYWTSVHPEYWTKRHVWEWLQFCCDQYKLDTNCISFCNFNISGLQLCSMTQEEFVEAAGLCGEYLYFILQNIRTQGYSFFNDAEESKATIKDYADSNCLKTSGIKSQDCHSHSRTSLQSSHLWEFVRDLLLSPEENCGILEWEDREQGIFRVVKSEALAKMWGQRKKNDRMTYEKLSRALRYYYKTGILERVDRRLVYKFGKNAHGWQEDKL
The conditions noted are these: protein: recombinant; tags: N-terminal GST; dsDNA, one strand shown. In a few lines: as §1

Assay [17] deals with T12, ETV3 (Homo sapiens, UniProt P41162-2 1-143).
T12 sequence: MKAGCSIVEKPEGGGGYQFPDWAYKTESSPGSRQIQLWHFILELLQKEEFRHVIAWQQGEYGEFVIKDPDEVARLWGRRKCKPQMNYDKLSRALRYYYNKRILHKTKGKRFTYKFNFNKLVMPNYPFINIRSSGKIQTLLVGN
The following applies: protein: recombinant; tags: N-terminal GST; dsDNA, one strand shown. The gist of the method: as §1

The target in assay [18] is ETV6 (Homo sapiens, UniProt P41212 1-452). The conditions noted are these: protein: recombinant; tags: N-terminal GST; dsDNA, one strand shown. In a few lines: as §1

These results are taken from publication PMC7862700, “An all-to-all approach to the identification of sequence-specific readers for epigenetic DNA modifications on cytosine”.

Sequence of ETV1 (P50549 whole entry): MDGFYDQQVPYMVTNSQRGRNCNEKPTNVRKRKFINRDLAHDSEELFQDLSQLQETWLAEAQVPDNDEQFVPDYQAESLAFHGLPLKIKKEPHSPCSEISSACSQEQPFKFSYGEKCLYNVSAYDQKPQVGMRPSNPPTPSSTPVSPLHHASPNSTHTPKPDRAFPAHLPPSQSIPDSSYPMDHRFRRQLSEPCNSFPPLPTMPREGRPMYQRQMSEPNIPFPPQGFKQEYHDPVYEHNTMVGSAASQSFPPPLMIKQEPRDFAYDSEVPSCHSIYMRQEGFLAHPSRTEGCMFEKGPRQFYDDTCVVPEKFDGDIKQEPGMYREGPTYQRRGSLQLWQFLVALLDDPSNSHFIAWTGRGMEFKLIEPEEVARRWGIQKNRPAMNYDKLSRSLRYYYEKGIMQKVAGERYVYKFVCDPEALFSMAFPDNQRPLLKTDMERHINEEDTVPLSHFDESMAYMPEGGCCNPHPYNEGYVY
Sequence of ETV6 (P41212 whole entry): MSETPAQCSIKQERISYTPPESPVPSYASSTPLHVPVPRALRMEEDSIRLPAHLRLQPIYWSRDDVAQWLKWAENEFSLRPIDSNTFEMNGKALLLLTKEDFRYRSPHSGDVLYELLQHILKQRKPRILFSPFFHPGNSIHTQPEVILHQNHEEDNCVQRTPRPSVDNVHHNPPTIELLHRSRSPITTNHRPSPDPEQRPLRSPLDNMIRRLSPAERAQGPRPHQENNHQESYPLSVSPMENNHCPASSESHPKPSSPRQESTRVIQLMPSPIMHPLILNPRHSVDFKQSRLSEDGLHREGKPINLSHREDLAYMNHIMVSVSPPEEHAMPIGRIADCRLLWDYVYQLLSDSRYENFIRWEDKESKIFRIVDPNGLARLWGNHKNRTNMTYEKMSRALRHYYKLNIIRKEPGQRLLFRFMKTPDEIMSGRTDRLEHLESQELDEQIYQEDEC
Sequence of HSF1 (Q00613 whole entry): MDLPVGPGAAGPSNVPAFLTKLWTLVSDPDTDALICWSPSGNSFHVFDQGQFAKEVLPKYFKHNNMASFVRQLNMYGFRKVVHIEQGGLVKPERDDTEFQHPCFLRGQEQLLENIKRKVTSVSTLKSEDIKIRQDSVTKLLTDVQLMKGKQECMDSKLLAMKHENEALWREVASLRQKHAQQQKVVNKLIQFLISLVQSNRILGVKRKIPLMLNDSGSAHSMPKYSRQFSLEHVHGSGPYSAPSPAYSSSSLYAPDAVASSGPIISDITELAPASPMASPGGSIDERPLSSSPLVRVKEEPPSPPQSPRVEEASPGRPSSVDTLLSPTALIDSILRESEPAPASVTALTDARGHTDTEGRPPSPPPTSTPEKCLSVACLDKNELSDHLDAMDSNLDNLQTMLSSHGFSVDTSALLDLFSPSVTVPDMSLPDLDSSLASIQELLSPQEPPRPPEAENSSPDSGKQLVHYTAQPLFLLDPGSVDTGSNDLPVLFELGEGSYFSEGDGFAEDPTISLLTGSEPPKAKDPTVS
Sequence of CRX (O43186 whole entry): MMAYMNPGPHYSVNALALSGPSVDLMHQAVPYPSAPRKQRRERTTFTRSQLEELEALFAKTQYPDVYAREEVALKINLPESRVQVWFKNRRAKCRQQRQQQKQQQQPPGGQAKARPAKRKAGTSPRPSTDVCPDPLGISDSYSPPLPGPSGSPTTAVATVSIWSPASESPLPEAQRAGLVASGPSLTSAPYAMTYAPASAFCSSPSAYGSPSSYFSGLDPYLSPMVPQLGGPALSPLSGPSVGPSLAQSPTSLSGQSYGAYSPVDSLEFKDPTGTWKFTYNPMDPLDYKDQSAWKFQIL
Sequence of ELF4 (Q99607 whole entry): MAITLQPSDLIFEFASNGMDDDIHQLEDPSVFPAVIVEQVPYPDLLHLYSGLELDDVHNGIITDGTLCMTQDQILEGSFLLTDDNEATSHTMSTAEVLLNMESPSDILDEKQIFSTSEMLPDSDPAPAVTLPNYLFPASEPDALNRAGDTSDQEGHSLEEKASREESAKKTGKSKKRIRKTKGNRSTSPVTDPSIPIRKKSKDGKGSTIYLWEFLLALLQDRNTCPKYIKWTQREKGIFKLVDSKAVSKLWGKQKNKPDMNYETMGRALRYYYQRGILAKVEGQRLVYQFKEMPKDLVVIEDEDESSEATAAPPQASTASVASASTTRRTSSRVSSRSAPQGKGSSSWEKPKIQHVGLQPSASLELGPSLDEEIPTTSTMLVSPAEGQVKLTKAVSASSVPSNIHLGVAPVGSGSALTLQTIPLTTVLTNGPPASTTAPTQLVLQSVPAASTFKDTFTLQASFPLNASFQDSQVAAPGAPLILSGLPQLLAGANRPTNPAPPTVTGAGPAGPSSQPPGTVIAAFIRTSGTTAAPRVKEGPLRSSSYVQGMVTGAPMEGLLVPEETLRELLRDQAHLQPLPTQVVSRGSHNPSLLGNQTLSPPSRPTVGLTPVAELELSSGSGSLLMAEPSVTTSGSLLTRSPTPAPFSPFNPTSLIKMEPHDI
Sequence of ETV5 (P41161 whole entry): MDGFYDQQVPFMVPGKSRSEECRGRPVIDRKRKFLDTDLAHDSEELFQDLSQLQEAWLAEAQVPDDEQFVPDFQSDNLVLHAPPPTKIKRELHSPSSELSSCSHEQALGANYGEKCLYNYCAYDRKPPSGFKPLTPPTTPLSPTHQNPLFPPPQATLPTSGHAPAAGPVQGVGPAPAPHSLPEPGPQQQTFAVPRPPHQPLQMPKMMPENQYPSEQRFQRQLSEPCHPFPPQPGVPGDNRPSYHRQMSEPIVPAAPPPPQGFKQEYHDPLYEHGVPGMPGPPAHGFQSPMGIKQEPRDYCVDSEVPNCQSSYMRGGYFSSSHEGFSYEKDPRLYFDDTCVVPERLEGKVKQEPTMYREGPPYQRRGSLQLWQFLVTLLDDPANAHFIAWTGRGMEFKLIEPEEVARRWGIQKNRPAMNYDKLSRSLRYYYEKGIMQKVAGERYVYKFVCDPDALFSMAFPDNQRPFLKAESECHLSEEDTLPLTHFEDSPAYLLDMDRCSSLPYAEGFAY

As to GCTAAT, the binding signal in [1] is 1.18 fold enrichment (6-mer frequency, TF over GST control); in assay [2], 1.11 fold enrichment (6-mer frequency, TF over GST control); in assay [3], 1.72 fold enrichment (6-mer frequency, TF over GST control); in assay [4] it was 1.23 fold enrichment (6-mer frequency, TF over GST control); in assay [5] it was 1.27 fold enrichment (6-mer frequency, TF over GST control); in assay [6], 1.22 fold enrichment (6-mer frequency, TF over GST control). The binding signal in assay [7] is 1.24 fold enrichment (6-mer frequency, TF over GST control); in [8], 1.22 fold enrichment (6-mer frequency, TF over GST control); in assay [9], 2.56 fold enrichment (6-mer frequency, TF over GST control); in assay [10] it was 1.14 fold enrichment (6-mer frequency, TF over GST control); in [11], 1.23 fold enrichment (6-mer frequency, TF over GST control); in assay [12], 1.13 fold enrichment (6-mer frequency, TF over GST control). In addition, the binding signal is 1.24 fold enrichment (6-mer frequency, TF over GST control) in [13]; 1.03 fold enrichment (6-mer frequency, TF over GST control) in assay [14]; 1.23 fold enrichment (6-mer frequency, TF over GST control) in [15]; 1.07 fold enrichment (6-mer frequency, TF over GST control) in assay [16]; 1.2 fold enrichment (6-mer frequency, TF over GST control) in assay [17]; 1.17 fold enrichment (6-mer frequency, TF over GST control) in assay [18].
